# Measured values from PubChem BioAssay (NCATS).
# “And” between values parts separate entries of the source, which are not always exact repeats. Equal values may be shown once. Inconclusive results are not listed. A call without a number means that no potency is given here. The source made the active and inactive calls. Unless noted, calls follow the shape of the dose curve; as a rule, active = well fitted curve in the direction sought with a large enough effect; inconclusive = small, poorly fitted or top-dose-only effect, or another doubt; inactive = no such curve, though single readings can be large; an effect the other way counts as inactive or inconclusive.
# Legend:
# [1] = Primary qHTS for inhibitors of nuclear receptor binding SET domain protein 2 (NSD2) in an isogenic RCH-ACV NSD2 p.E1099K mutant (9B) (AID 1645876); also: nearly all actives have a fitted effect of over 70% in size; also: potency is read from the fitted curve at half-maximal effect
# [2] = Primary qHTS for inhibitors of nuclear receptor binding SET domain protein 2 (NSD2) in an RCH-ACV wild type WT cells (2C) (AID 1645877); also: nearly all actives have a fitted effect of over 70% in size
# [3] = target: Phospholipid hydroperoxide glutathione peroxidase GPX4 (Homo sapiens) (UniProt P36969); assay: Primary qHTS Assay for Inhibitors of Recombinant Selenoprotein Glutathione Peroxidase 4 (GPX4) (AID 1845192); also: nearly all actives have a fitted effect of over 65% in size
# Procedure, shortened: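 GR-coupled readout: 100 nM GR, 1 mM GSH, 0.5 mM NADPH; NADPH fluorescence (ex 340/em 450 nm) read at t=0 and after 15 min RT. GPX4 200 nM, preincubated 30 min with compound; substrate 0.5 mM CHP.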
# [4] = target: Glutathione peroxidase 1 (Homo sapiens) (UniProt P07203); assay: Primary qHTS Assay for Inhibitors of Recombinant Selenoprotein Glutathione Peroxidase 1 (GPX1) (AID 1845191); also: nearly all actives have a fitted effect of over 65% in size; also: potency is read from the fitted curve at half-maximal effect
# Procedure, shortened: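 Recombinant GPX1 (10 nM final) was preincubated with compound for 30 min at room temperature, then reacted with 1 mM GSH, 0.5 mM CHP, 0.5 mM NADPH and 100 nM glutathione reductase; NADPH fluorescence (340/450 nm) was read at 0 and 15 min.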
# [5] = NCATS anti-infectives library activity on HEK293 viability as a counter-qHTS vs the C. elegans viability qHTS (AID 1745854);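 also: HEK293 cells exposed to compounds for 24 hr before the viability read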
# Procedure, shortened: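 Cytotoxicity in human HEK293 cells is measured by ATP-dependent CellTiter-Glo luminescence following a 24 hr incubation with titrated library compounds at 37C. Top final concentration is 41.7 uM.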
# [6] = target: Rap guanine nucleotide exchange factor 3 (Homo sapiens) (UniProt O95398); assay: Confirmatory qHTS for antagonist of cAMP-regulated guanine nucleotide exchange factor 3 (EPAC1) (AID 1645880); also: nearly all actives have a fitted effect of over 55% in size
# Procedure, shortened: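 Nucleotide exchange uses 100 nM EPAC1, 250 nM RAP1B-BODIPY-GDP and 50 uM GDP, with compounds in a concentration-titration series. After 5 min at room temperature, fluorescence (480 nm ex/540 nm em) is read every 5 min for 30 min. Data are normalized to control ATA and DMSO.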
# [7] = target: Rap guanine nucleotide exchange factor 3 (Homo sapiens) (UniProt O95398); assay: Confirmatory qHTS for agonist of cAMP-regulated guanine nucleotide exchange factor 3 (EPAC1) (AID 1645881);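 also: EPAC1 catalysed release of BODIPY-GDP from Rap1B seen as fluorescence loss; nearly all actives have a fitted effect of over 75% in size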
# [8] = target: Rap guanine nucleotide exchange factor 4 (Homo sapiens) (UniProt Q8WZA2); assay: Confirmatory qHTS for agonist of cAMP-regulated guanine nucleotide exchange factor 4 (EPAC2) (AID 1645884);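 also: nucleotide exchange releases bodipy-GDP from Rap1 and this lowers its fluorescence; nearly all actives have a fitted effect of over 65% in size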
# [9] = target: Rap guanine nucleotide exchange factor 4 (Homo sapiens) (UniProt Q8WZA2); assay: Confirmatory qHTS for antagonist of cAMP-regulated guanine nucleotide exchange factor 4 (EPAC2) (AID 1645885); also: potency is read from the fitted curve at half-maximal effect; nearly all actives have a fitted effect of over 25% in size
# [10] = target: Catechol O-methyltransferase (Homo sapiens) (UniProt P21964); assay: Confirmatory Screen for Target Class Profiling of Small Molecule Inhibitors of Methyltransferases (AID 1745852; calls by dose curve); conditions: MTase-Glo luminescence, SAH detection, recombinant enzyme; measured here: COMT max response; stronger effect = lower value
# [11] = target: Guanidinoacetate N-methyltransferase (Homo sapiens) (UniProt Q14353); assay: as above; conditions: MTase-Glo luminescence, SAH detection, recombinant enzyme; at 57.3 µM (top of the series)
# [12] = target: Nicotinamide N-methyltransferase (Homo sapiens) (UniProt P40261); assay: as above; conditions: MTase-Glo luminescence, SAH detection, recombinant enzyme; measured here: NNMT max response; stronger effect = lower value
# [13] = target: Phenylethanolamine N-methyltransferase (Homo sapiens) (UniProt P11086); assay: as above; conditions: MTase-Glo luminescence, SAH detection, recombinant enzyme; measured here: PNMT max response; stronger effect = lower value
# [14] = NCATS anti-infectives library activity on the primary C. elegans qHTS viability assay (AID 1745855; calls by dose curve); conditions: C. elegans worm area imaging, day 7; at 41.8 µM (top of the series)
# Procedure, shortened: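 Viability is taken from GFP fluorescence of PE254-GFP-FLuc C. elegans imaged by laser cytometry over 7 days. Ten L1 worms per well grow at 21 °C on TOP10 E. coli capsules with titrated compound; levamisole marks toxicity.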
# [15] = Viability counterscreen for antagonist of constitutive androstane receptor (CAR) against the NCATS DSHEA and TCM libraries (AID 1794837);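 also: compound exposure lasted 24 h before viability reading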
# Procedure, shortened: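 Viability was measured by CellTiter-Fluor fluorescence (405/540 nm, 1 hr) in HepG2-CYP2B6-hCAR cells. Cells were co-treated 24 hr with 48 uM CITCO (final), antagonist mode, and test substances.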
# [16] = Viability counterscreen for agonist of constitutive androstane receptor (CAR) against the NCATS DSHEA and TCM libraries (AID 1794838);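 also: cells exposed to compound for 24 h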
# Procedure, shortened: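 Cell viability, from CellTiter-Fluor fluorescence (405/540 nm), was scored after a 24 h, 37C exposure of HepG2 cells carrying CYP2B6 reporter and hCAR to test substances in presence of 0.75 uM PK11195.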
# [17] = target: Nuclear receptor subfamily 1 group I member 3 (Homo sapiens) (UniProt Q14994); assay: Primary qHTS for agonist of constitutive androstane receptor (CAR) against the NCATS DSHEA and TCM libraries (AID 1794839);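 also: HepG2 cells expressing human CAR with a CYP2B6 reporter plus PK11195 antagonist; luciferase reporter luminescence read with ONE-Glo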
# Procedure, shortened: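 Agonist mode in presence of hCAR antagonist PK11195 (0.75 µM final): test substances, 24 h, 37 °C, on HepG2-CYP2B6-hCAR cells. Same-well readouts: fluorescence viability, then ONE-Glo luminescence; CITCO as reference agonist.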
# [18] = HepG2 viability counterscreen (readout 2: ATP content) against the NCATS DSHEA and TCM libraries (AID 1794840);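 also: HepG2 cells exposed to substances for about 24 h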
# Procedure, shortened: (§1)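 Readout 1: cellular protease activity, GF-AFC substrate (25 uM final, 30 min, fluorescence 380/510 nm). Readout 2: ATP content by CellTiter-Glo luminescence after 30 min at RT. Both follow ~24 h exposure of HepG2 cells (1,000/well) to substances.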
# [19] = HepG2 viability counterscreen (readout 1: protease activity) against the NCATS DSHEA and TCM libraries (AID 1794841);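 also: cells exposed to compounds for about 24 h before the protease read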
# Procedure, shortened: as §1
# Chain of Phospholipid hydroperoxide glutathione peroxidase GPX4 (Homo sapiens) (P36969 whole entry, looked up): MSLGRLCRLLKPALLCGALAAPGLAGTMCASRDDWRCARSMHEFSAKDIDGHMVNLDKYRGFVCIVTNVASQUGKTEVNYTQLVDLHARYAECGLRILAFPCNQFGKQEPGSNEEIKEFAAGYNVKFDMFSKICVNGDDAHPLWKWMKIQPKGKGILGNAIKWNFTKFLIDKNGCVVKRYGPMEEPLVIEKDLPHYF
# Chain of Glutathione peroxidase 1 (Homo sapiens) (P07203 whole entry, looked up): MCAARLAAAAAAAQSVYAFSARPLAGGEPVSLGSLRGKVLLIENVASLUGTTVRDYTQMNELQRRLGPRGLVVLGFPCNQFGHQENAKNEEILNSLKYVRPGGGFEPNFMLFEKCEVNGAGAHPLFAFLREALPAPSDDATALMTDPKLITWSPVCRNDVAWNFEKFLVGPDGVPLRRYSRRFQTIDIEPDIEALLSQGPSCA
# Chain of Rap guanine nucleotide exchange factor 3 (Homo sapiens) (O95398 whole entry, looked up): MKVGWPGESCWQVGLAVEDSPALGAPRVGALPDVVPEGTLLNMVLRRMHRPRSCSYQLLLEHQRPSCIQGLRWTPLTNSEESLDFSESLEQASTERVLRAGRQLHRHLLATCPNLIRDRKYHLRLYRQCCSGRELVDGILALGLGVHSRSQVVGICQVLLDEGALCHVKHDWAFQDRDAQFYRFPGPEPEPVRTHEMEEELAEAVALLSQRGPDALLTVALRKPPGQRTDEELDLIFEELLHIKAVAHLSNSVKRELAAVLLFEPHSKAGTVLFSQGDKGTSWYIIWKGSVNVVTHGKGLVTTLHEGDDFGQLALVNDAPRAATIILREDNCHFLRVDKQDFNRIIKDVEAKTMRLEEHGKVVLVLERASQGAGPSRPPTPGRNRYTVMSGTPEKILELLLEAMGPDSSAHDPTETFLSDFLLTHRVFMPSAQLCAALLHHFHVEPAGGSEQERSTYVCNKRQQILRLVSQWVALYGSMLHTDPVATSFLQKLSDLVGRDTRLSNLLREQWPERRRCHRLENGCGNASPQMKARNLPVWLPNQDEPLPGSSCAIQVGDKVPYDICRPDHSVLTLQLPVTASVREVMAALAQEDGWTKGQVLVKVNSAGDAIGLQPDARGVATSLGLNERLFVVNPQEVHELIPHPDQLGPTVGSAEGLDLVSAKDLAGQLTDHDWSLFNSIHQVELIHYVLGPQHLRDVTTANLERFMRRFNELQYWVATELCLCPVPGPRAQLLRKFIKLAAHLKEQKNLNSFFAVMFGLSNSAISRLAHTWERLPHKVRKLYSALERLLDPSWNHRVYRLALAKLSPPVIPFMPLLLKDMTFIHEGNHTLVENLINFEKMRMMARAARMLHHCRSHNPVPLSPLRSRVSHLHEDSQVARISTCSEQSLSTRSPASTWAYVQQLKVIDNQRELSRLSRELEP
# Chain of Rap guanine nucleotide exchange factor 4 (Homo sapiens) (Q8WZA2 whole entry, looked up): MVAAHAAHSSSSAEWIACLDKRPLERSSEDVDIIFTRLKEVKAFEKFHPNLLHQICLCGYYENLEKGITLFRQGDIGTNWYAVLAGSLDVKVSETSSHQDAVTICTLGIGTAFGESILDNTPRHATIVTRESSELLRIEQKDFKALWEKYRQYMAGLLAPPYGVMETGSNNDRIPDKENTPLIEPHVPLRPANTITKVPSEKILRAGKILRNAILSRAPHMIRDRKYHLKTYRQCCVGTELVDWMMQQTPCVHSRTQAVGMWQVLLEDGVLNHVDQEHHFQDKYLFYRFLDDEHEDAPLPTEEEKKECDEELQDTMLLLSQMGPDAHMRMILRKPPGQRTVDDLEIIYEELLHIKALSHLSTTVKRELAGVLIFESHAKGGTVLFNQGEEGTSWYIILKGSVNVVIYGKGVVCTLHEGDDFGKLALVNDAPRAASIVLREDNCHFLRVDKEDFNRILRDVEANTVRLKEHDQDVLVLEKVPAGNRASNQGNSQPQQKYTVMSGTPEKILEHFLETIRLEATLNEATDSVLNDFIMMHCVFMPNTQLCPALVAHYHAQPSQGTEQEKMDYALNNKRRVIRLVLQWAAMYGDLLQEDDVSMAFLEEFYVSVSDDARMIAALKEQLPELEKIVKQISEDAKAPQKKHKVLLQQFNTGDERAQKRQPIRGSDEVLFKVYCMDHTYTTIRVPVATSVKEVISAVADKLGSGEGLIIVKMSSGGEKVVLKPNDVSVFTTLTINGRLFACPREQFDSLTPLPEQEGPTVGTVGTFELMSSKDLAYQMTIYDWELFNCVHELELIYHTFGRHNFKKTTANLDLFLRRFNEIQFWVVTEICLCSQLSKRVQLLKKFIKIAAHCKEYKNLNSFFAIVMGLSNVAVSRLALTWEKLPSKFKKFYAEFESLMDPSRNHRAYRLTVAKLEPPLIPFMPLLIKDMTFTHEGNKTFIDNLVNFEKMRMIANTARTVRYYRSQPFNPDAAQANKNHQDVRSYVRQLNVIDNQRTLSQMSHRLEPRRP
# Chain of Catechol O-methyltransferase (Homo sapiens) (P21964 whole entry, looked up): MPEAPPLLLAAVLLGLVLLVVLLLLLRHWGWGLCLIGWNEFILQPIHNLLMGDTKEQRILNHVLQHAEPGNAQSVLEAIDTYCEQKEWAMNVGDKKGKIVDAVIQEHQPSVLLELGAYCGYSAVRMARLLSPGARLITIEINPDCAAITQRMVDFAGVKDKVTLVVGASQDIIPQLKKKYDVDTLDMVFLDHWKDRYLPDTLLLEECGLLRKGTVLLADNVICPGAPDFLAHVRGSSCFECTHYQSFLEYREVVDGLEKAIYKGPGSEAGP
# Chain of Nicotinamide N-methyltransferase (Homo sapiens) (P40261 whole entry, looked up): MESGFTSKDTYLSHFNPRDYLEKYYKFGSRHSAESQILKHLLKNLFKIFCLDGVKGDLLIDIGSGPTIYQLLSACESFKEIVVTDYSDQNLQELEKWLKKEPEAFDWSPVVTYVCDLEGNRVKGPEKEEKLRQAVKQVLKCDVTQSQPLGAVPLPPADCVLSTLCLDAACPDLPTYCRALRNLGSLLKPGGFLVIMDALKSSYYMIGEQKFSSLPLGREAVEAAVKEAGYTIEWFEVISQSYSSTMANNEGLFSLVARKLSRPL
# Chain of Nuclear receptor subfamily 1 group I member 3 (Homo sapiens) (Q14994 whole entry, looked up): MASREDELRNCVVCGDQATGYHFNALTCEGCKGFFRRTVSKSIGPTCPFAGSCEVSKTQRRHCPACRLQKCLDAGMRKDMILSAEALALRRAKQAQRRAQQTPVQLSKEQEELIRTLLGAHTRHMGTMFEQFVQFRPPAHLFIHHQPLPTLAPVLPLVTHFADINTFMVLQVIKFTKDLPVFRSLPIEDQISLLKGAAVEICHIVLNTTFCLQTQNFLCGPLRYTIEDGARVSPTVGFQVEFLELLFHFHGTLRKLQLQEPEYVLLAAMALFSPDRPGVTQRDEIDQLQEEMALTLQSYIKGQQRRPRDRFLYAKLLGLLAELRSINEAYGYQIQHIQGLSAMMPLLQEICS
# Chain of Phenylethanolamine N-methyltransferase (Homo sapiens) (P11086 whole entry, looked up): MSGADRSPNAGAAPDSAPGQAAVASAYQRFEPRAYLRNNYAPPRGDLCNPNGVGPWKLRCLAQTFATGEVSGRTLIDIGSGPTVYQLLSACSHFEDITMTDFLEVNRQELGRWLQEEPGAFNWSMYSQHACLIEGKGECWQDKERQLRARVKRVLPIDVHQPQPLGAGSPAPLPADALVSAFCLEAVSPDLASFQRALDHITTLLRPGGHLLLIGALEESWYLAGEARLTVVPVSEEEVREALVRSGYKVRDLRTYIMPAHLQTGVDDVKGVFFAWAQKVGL
smiles,measurement,setting,value
CNC(=O)c1c(I)c(NC(C)=O)c(I)c(C(=O)O)c1I,Potency,[1],inactive
same,Potency,[2],inactive
same,Potency,[3],inactive
Cc1ccc2c(Cl)cc(Cl)c(O)c2n1,Potency,[1],inactive
same,Potency,[4],inactive
same,Potency,[3],inactive
CC1c2ccccc2CN1NC(=O)c1ccc(Cl)c(S(N)(=O)=O)c1 (centres undefined),Potency,[1],inactive
same,Potency,[4],inactive
same,Potency,[3],inactive
NC(=O)NC1N=C([O][Al])NC1=O (centres undefined),Potency,[1],inactive
same,Potency,[4],inactive
same,Potency,[3],inactive
Cc1cc2nc3ccc(=[N+](C)C)cc-3sc2cc1N,Potency,[1],1.33 µM (active)
same,Potency,[4],28.6 µM (active)
CC1CN(c2cc3c(cc2F)c(=O)c(C(=O)O)cn3-c2ccc(F)cc2F)CCN1 (centres undefined),"activity change, negative = viability loss",[1],4.46% [at 4.96 µM] (inactive)
same,"activity change, negative = cell killing",[2],-0.258% [at 4.96 µM] (inactive)
same,Potency,[3],inactive
CC(=O)OCC(=O)Nc1cc(C#N)cc(NC(=O)COC(C)=O)c1Cl,Potency,[1],inactive
same,Potency,[4],inactive
same,Potency,[3],inactive
O=[N+]([O-])c1nccn1CO[C@@H](CO)[C@H](O)CO,Potency,[1],inactive
same,Potency,[4],inactive
CCCCNc1ccc(C(=O)OCCN(CC)CC)cc1,Potency,[1],inactive
same,Potency,[4],inactive
same,Potency,[3],inactive
CC(=O)O[C@@H]1CC2C3CCc4cc(OC(=O)c5ccccc5)ccc4C3CCC2(C)[C@H]1OC(C)=O (some centres undefined),Potency,[1],inactive
same,Potency,[4],inactive
CCOC(=O)O[C@]1(C(=O)OCCl)CC[C@H]2[C@@H]3CCC4=CC(=O)C=C[C@]4(C)[C@H]3[C@@H](O)C[C@@]21C,Potency,[1],inactive
same,Potency,[4],inactive
same,Potency,[3],inactive
CCOC(=O)NNc1ccc(N(CC)CC(C)O)nn1 (centres undefined),Potency,[1],inactive
same,Potency,[4],inactive
Cc1ccc(Cl)c(OCC(O)CNC(C)(C)C)c1 (centres undefined),Potency,[1],inactive
same,Potency,[4],inactive
same,Potency,[3],inactive
CN1CCC(=C2c3ccccc3CCc3cccnc32)CC1,Potency,[1],inactive
same,Potency,[4],inactive
same,Potency,[3],inactive
CC(=O)OCC[N+](C)(C)C,Potency,[1],inactive
same,Potency,[2],inactive
same,Potency,[3],inactive
CN(C)CCN(Cc1ccsc1)c1ccccn1,Potency,[1],inactive
same,Potency,[4],inactive
same,Potency,[3],inactive
NCC[C@H](O)C(=O)N[C@@H]1C[C@H](N)[C@@H](O[C@H]2O[C@H](CN)[C@@H](O)[C@H](O)[C@@H]2O)[C@H](O)[C@@H]1O[C@H]1O[C@H](CO)[C@@H](O)[C@H](N)[C@@H]1O,"activity change, negative = viability loss",[1],7.89% [at 0.588 µM] (inactive)
same,"activity, negative = inhibition",[4],-13.8% [at 0.4 µM] (inactive)
same,"activity change, negative = inhibition",[3],-16.2% [at 0.409 µM] (inactive)
O=C(Oc1ccccc1)c1ccccc1O,Potency,[1],inactive
same,Potency,[4],inactive
same,Potency,[3],inactive
C#CC(C)(CC)OC(=O)c1ccccc1C(=O)O (centres undefined),Potency,[1],inactive
same,Potency,[2],inactive
same,Potency,[3],inactive
Cc1cccc(N(C)C(=S)Oc2ccc3c(c2)C2CCC3C2)c1 (centres undefined),Potency,[1],inactive
same,Potency,[4],inactive
same,Potency,[3],inactive
Nc1ncnc2nc[nH]c12,Potency,[1],inactive
same,Potency,[3],inactive
Cc1cccc(C)c1NC(=O)c1cc(S(N)(=O)=O)c(Cl)cc1O,Potency,[1],inactive
same,Potency,[4],inactive
same,Potency,[3],inactive
CC(C(=O)O)c1ccc(/C=C2\CCCCC2=O)cc1 (centres undefined),Potency,[1],inactive
same,Potency,[4],inactive
same,Potency,[3],inactive
CC(CC(C#N)(c1ccccc1)C(C)C)N(C)C (centres undefined),Potency,[1],inactive
same,Potency,[4],inactive
same,Potency,[3],inactive
CCOC(=O)Oc1ccc(CCNC(=O)[C@H](CCSC)NC(C)=O)cc1OC(=O)OCC,Potency,[1],inactive
same,Potency,[2],inactive
same,Potency,[3],inactive
CN(C(=O)C(Cl)Cl)c1ccc(OC(=O)c2ccco2)cc1,Potency,[1],inactive
same,Potency,[4],inactive
same,Potency,[3],inactive
O=C(O)c1ccccc1Nc1cc(Cl)ccc1C(=O)O,Potency,[1],inactive
same,Potency,[4],inactive
Cc1c(C)c2c(c(C)c1OC(=O)CCC(=O)OCCO)CC[C@@](C)(CCC[C@H](C)CCC[C@H](C)CCCC(C)C)O2,Potency,[1],21.1 µM (active)
same,Potency,[3],inactive
O=[N+]([O-])c1ccc(O)c2ncccc12,Potency,[1],1.88 µM (active) and 6.61 µM (active)
same,Potency,[4],inactive
same,Potency,[3],inactive
Nc1nc(=O)n([C@@H]2O[C@H](CO)[C@@H](O)[C@@H]2F)cc1I,Potency,[1],1.68 µM (active)
same,Potency,[5],inactive
CC(C)(c1ccc(O)cc1)c1ccc(O)cc1,Potency,[6],inactive
same,Potency,[7],inactive
same,Potency,[8],inactive
same,Potency,[9],80.4 µM (active)
CCOC(=O)Cn1cccc1-c1nc(-c2ccc(OC)cc2)c(-c2ccc(OC)cc2)s1,activity,[10],-5.88%
same,"activity change, negative = inhibition",[11],-8.59%
same,activity,[12],-5.59%
same,activity,[13],-4.51%
Clc1ccc2c(c1)N=C(N1CCNCC1)c1ccccc1N2,outcome,[14],inactive
C[N+](C)(C)CCO,outcome,[15],inactive
same,outcome,[16],inactive
same,outcome,[17],inactive
same,outcome,[18],inactive
same,outcome,[19],inactive
Cc1ccc(C(=O)Oc2ccc(C(O)CNC(C)(C)C)cc2OC(=O)c2ccc(C)cc2)cc1 (centres undefined),Potency,[3],inactive
CCCCC(=O)OCC(=O)[C@H]1[C@H](C)C[C@H]2[C@@H]3C[C@H](F)C4=CC(=O)C=C[C@]4(C)[C@@]3(F)[C@@H](O)C[C@@]21C,Potency,[4],inactive
same,Potency,[3],inactive
